# Assay outcomes as filed in PubChem BioAssay.
# The list is not random: actives were taken first. Their share in the collection is about 7%.
# JMJD2A Tudor: qHTS Assay for Inhibitors of JMJD2A-Tudor Domain. Lysine-specific demethylase 4A (Homo sapiens), O75164. AlphaScreen JMJD2A-Tudor / H3K4me3 peptide binding. Potency, µM (titrated, usually from 114 µM), for inactives: top-dose activity change, negative = inhibition, hits mostly inhibitors. 4.4% of 390,000 active; note: potency is the fitted concentration of half-maximal effect; % is set by controls: 0 for no effect and ±100 for the full control effect; nearly all actives have a fitted effect of over 50% in size
# PI5P4K alpha inh: qHTS for Inhibitors of phosphatidylinositol 5-phosphate 4-kinase (PI5P4K). PI5P4Kalpha enzyme, ADP-Glo luminescence, 60 min; stronger effect = lower value. max response, %. 1.2% of 330,000 active; active = max response of -50% or lower; inconclusive = between -30% and -50%; inactive = -30% or higher; note: value at the top dose of about 77 µM; % is set by controls: 0 for no effect and ±100 for the full control effect
#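 Quantitative HTS of the MLSMR library against PI5P4Kalpha with substrate. ATP added last at 5 microM final; room temperature, 60 minutes. Remaining ATP depleted, ADP converted and read as luminescence.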
# KAT2A inh: qHTS Assay for Inhibitors of GCN5L2. 0.21% of 390,000 active. Potency, µM (doses to about 58.9 µM), without a hit: top-dose activity change, negative = inhibition, usual class: inhibitors. GCN5L2 HAT assay, ThioGlo1 CoA-SH fluorescence. Histone acetyltransferase KAT2A (Homo sapiens), Q92830; note: potency is the fitted concentration of half-maximal effect; % is set by controls: 0 for no effect and ±100 for the full control effect
#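 ThioGlo1-coupled HAT assay: 20nM GCN5L2, 70uM acetyl-CoA, 75uM H3(1-25) peptide, pH 7.5. Fluorescence read at 340/540nm at start and after 20 min at room temperature.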
# BAZ2B inh: qHTS Assay for Inhibitors of BAZ2B | Bromodomain adjacent to zinc finger domain protein 2B (Homo sapiens), Q9UIF8 | AlphaScreen BAZ2B-H3K14Ac peptide displacement | 4.4% of 360,000 active | AID 504333, 2011 | Potency, µM (series often up to 114 µM), inactives show top-dose activity change, negative = inhibition, usual class: inhibitors; note: potency is the fitted concentration of half-maximal effect; % is set by controls: 0 for no effect and ±100 for the full control effect; nearly all actives have a fitted effect of over 60% in size
#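 Protein-peptide AlphaScreen: BAZ2B 50 nM, b-H3K14Ac 50 nM, 1x PBS pH 7.4 + 0.01% Tween-20. Preincubation 30 min RT; cpd 30 min RT (top 110 uM); beads 20 min RT, light-protected.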
# PLK1 PBD inh: qHTS for Inhibitors of PLK1-PDB (polo-like kinase 1 - polo-box domain): Primary Screen; Plk1 PBD binding of FITC phosphopeptide, fluorescence polarization; Potency, µM, for the others: max response, negative = inhibition, actives largely listed as inhibitors; 2.8% of 360,000 active; Serine/threonine-protein kinase PLK1 (Homo sapiens), P53350; AID 720504, 2013; note: potency is the fitted concentration of half-maximal effect; series mostly up to about 57 µM; % is set by controls: 0 for no effect and ±100 for the full control effect; nearly all actives have a fitted effect of over 65% in size
# HP1b chromo inh: HTS for Inhibitors of HP1-beta Chromodomain Interactions with Methylated Histone Tails. Chromobox protein homolog 1 (Homo sapiens), P83916. AlphaScreen HP1-beta / biotin-H3K9me3 peptide binding. Potency, µM (series often up to 114 µM), without a hit: at the top dose activity change, negative = inhibition, most hits filed as inhibitors. 0.56% of 390,000 active. AID 540317, 2011; note: potency is the fitted concentration of half-maximal effect; nearly all actives have a fitted effect of over 70% in size
#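 AlphaScreen: HP1-beta (50 nM) preformed 30 min with biotin-H3(1-18)K9me3 peptide (50 nM) in PBS pH 7.4, 0.01% Tween-20. Compound added for 30 min at RT, then streptavidin donor/nickel chelate acceptor beads (10 ug/mL) for 30 min.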
# An asterisk follows results filed as active; ? = inconclusive; · = not tested or not shown; [ ] = another dose, or the depositor's remark. Unless noted, calls come from the whole dose curve; as a rule, active = well fitted curve in the direction sought with a large enough effect; inconclusive = small, poorly fitted or top-dose-only effect, or another doubt; inactive = no such curve, though single readings can be large; an effect the other way counts as inactive or inconclusive.
SMILES,JMJD2A Tudor,PI5P4K alpha inh,KAT2A inh,BAZ2B inh,PLK1 PBD inh,HP1b chromo inh
Cc1ccccc1NC(=O)Cc1nnc(SCC(=O)N2CCOCC2)n1C,3%,-8,-13%,-3%,2%,43%
Cc1c(N2C(=O)/C(=C/c3ccccc3)SC2=S)c(=O)n(-c2ccccc2)n1C,-22%,0,-12%,-37%,-10%,-6%
Cn1cc(C=C2C(=O)CC(C)(C)CC2=O)c2ccccc21,?,-6,-3%,?,27µM*,-15%
CC(=O)n1c2ccccc2c2nc(NC(C)C)sc21,50µM*,-14,-6%,50µM*,27µM*,?
CCOc1ccc(N(CC(=O)NC(C)C)C(=O)CCC(=O)Nc2ccccn2)cc1,-5%,0,-1%,-8%,-4%,38%
Cc1ccc(S(=O)(=O)N(C)CCCN(C)c2nc(-c3cccs3)nc3ccccc23)cc1,-11%,·,·,·,·,37%
Cc1cccc(NC(=O)C(C)Sc2nnc(-c3cccnc3)o2)c1 (stereo not drawn),12%,0,-2%,11%,-12%,13%
Cc1ccc(NC(=S)/C(=C(\[O-])c2ccc(Cl)s2)[n+]2cccc(CO)c2)cc1C,50µM*,0,-4%,12%,-11%,?
C[C@@H]1CN([C@H](C)CO)C(=O)c2cc(Br)cnc2O[C@@H]1CN(C)C(=O)Nc1cccc(F)c1,·,1,·,·,1%,·
CCOC(=O)c1cc(-c2ccccc2)n(CCCC(=O)Nc2cc(C)ccc2OC)c1C,?,·,-6%,-18%,·,-10%
CCNc1oc(COc2cccc(C)c2)nc1C#N,-20%,0,-5%,-11%,3%,9%
COCCn1nnnc1C(c1ccc2ncccc2c1)N1CCN(c2ccccc2F)CC1 (stereo not drawn),-25%,·,-4%,50µM*,-8%,31%
Cc1ccccc1-n1cc[nH]c1=S,10µM*,-5,-4%,5%,?,16%
CSc1nsc(/C=C/Nc2ccc(O)cc2C)c1C#N,50µM*,-18,-12%,40µM*,13%,-34%
COc1ccc(-c2cc(C(=O)Nc3c(C)nn(Cc4ccccc4C)c3C)no2)cc1,-9%,·,0%,4%,·,17%
O=C(O)c1ccc(/C=N/N2CCN(Cc3ccccc3)CC2)cc1,-5%,-3,-3%,89µM*,-4%,29%
CCOC(=O)CCCCCC(=O)Nc1ccc2c(c1)CC(=O)N([C@@H](C)CO)C[C@@H](C)[C@@H](CN(C)C(=O)Nc1ccc(C(F)(F)F)cc1)O2,-7%,-2,-2%,·,-1%,52%
COC(=O)[C@]1(C)N[C@H](CN(C)S(=O)(=O)c2ccc(OC(F)(F)F)cc2)[C@@H]2C(=O)N(Cc3ccccc3)C(=O)[C@@H]21,-10%,0,1%,·,-4%,55%
Cc1cc(Cl)cc(Br)c1OCCCNCC(C)O (stereo not drawn),3%,4,-7%,-17%,-3%,47%
O=C1OC(CO)CN1Cc1ccccc1 (stereo not drawn),-9%,-5,28%,1%,-7%,7%
Cc1cnc(CN2CCCC(C(=O)c3ccc4c5c(cccc35)CC4)C2)[nH]1 (stereo not drawn),50µM*,-7,4%,?,-10%,?
O=C(c1ccco1)N(c1ccccn1)c1ccccn1,2%,6,2%,-3%,1%,33%
CC(C)CCC(CCNCc1ccccn1)c1ccc(Cl)cc1 (stereo not drawn),79µM*,4,-2%,?,4%,?
CCCCC(=O)c1ccc(OC(=O)c2ccc([N+](=O)[O-])cc2)cc1,50µM*,-1,·,·,-5%,?
NS(=O)(=O)c1ccc(CNC(=O)c2ccccn2)cc1,4%[11.4 µM],3,-8%,79µM*,-9%,56%
